Screens as filed in PubChem.
This is a sample that favours compounds with a hit; in the whole collection about 7.8% have one here.
HCMV antiviral – blocks human cytomegalovirus replication. activity change, negative = inhibition, % at 57.5 µM. HFF cells, HCMV-luciferase reporter, 72 h; stronger effect = lower value. 4.5% of 410,000 active. AID 1259415; in the data active = activity change below about -60%; inconclusive = no clear call, values can overlap the other calls; inactive = above about -39%
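Screen run at 2 compound doses on HFFs infected with reporter HCMV, MOI 1 PFU/cell. Luciferase activity from cell lysates at 72 h post infection gave inhibition relative to buffer-only and Salinomycin wells.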
Lassa entry inh – inhibitors of Lassa virus binding or cell entry; Lassa virus pseudotype entry inhibition, cell reporter; Potency, µM (titrated, usually from 37.9 µM), for inactives: at the top dose activity change, negative = inhibition, hits mostly inhibitors; 1.2% of 300,000 active; calls by dose curve; tested in HEK293 cells; also: potency is read from the fitted curve at half-maximal effect; nearly all actives have a fitted effect of over 50% in size
MARV entry inh – Marburg virus entry inhibition. AID 540276. 1.8% of 300,000 active. Marburg virus pseudotyped entry inhibition, cell reporter. Potency, µM (titrated, usually from 37.8 µM), for inactives: top-dose activity change, negative = inhibition, hits mostly inhibitors; calls by dose curve; tested in HEK293 cells; also: potency is read from the fitted curve at half-maximal effect
HCV inh – HCV inhibition; Huh7.5.1 HCVcc-Cre infection, luciferase reporter, 44 h; 3.4% of 340,000 active; Potency, µM (doses to about 41.8 µM), without a hit: at the highest dose activity change, negative = inhibition, actives largely listed as inhibitors; active = well fitted inhibition curve with a large enough effect; inconclusive = small, poorly fitted or top-dose-only effect, or another doubt; inactive = no such curve, though single readings can be large or run the other way; also: potency is read from the fitted curve at half-maximal effect
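Cells seeded at 1,000/well and cultured 4 h, then compounds added followed by HCVcc-Cre virus (~0.5 moi). After 44 h further culture, luciferase substrate was added, plates held 15 min at room temperature, and luminescence read for 15 sec.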
Vaccinia Venus – inhibitors of vaccinia virus (Venus reporter); Vaccinia virus Venus reporter expression, fluorescence; Potency, µM (doses to about 36.5 µM), for inactives: top-dose activity change, negative = inhibition, hits mostly inhibitors; 0.46% of 330,000 active; AID 720580; calls by dose curve; tested in A549 cells; also: potency is read from the fitted curve at half-maximal effect; nearly all actives have a fitted effect of over 30% in size
Vaccinia mCherry – inhibitors of vaccinia virus infection (mCherry reporter signal); Vaccinia virus mCherry reporter infection, fluorescence; Potency, µM (top dose mostly 36.5 µM), for inactives: top-dose activity change, negative = inhibition, most hits filed as inhibitors; 0.63% of 310,000 active; AID 720579; calls by dose curve; tested in A549 cells; also: potency is read from the fitted curve at half-maximal effect; nearly all actives have a fitted effect of over 35% in size
* = called active by the depositor; [ ] = another dose, or the depositor's remark. % is scaled to controls: 0 for no effect and ±100 for the full control effect.

What do the screens show for `Cc1ccc2nc(C)cc(N/N=C/c3cccc(O)c3)c2c1`?
HCMV antiviral: 4.2; Lassa entry inh: inconclusive; MARV entry inh: inconclusive; HCV inh: -16.1%; Vaccinia Venus: inconclusive; Vaccinia mCherry: -24.5%

What do the screens show for `Cc1ccc2nc(NC(=O)c3cccs3)sc2c1`?
HCMV antiviral: 14.1; Lassa entry inh: 2.51µM*; MARV entry inh: 3.16µM*; HCV inh: -2.7%; Vaccinia Venus: inconclusive; Vaccinia mCherry: -11.3%

How did COC(=O)C1=C(C)NC(C)=C([N+](=O)[O-])[C@H]1c1ccccc1C(F)(F)F do in these assays?
MARV entry inh: -6.4%; Vaccinia Venus: -13.0%; Vaccinia mCherry: 11.4%

Results for O=C(NC1CCCCC1)c1nnc2n1CCN(Cc1cccc(C(F)(F)F)c1)C2 ?
HCMV antiviral: 21.2

What do the screens show for `Cc1ccc(NN2C(=O)C=C(c3ccccc3)C2=O)cc1`?
HCMV antiviral: 5.2; Lassa entry inh: inconclusive; MARV entry inh: 11.2µM*; HCV inh: -5.6%; Vaccinia Venus: -17.4%; Vaccinia mCherry: -2.4%

How did CCOc1cc(N2CCOCC2)c(OCC)cc1NC(=O)Cc1ccccc1OC do in these assays?
HCMV antiviral: -61.0*; Lassa entry inh: -23.3%; MARV entry inh: 2.9%; HCV inh: -16.7%; Vaccinia Venus: -26.8%

What do the screens show for `Cc1ccc2nc(NC(=S)NC(=O)c3cccs3)sc2c1`?
HCMV antiviral: 14.8; Lassa entry inh: inconclusive; MARV entry inh: 25.7%; HCV inh: -3.1%; Vaccinia Venus: -11.7%; Vaccinia mCherry: -5.9%

What do the screens show for `CC[C@]12c3[nH]c4cc(-c5ccco5)ccc4c3CCN1C(=O)[C@@H](CC(=O)NCC13CC4CC(CC(C4)C1)C3)C[C@@H]2C(=O)N1CCN(C(=O)c2ccco2)CC1`?
HCMV antiviral: -31.7; MARV entry inh: 1.2%; HCV inh: inconclusive; Vaccinia Venus: inconclusive; Vaccinia mCherry: 7.08µM*

What do the screens show for `Cc1ccc(-c2[nH]ncc2CNCc2ccccc2)cc1`?
Vaccinia Venus: -22.4%; Vaccinia mCherry: -25.6%

Results for O=S(=O)(c1ccc(SCCOc2ccccc2Cl)nc1)N1CCCC1 ?
HCMV antiviral: -7.7; HCV inh: 12.6µM*

Results for CC1CCc2c(sc3nnn(Cc4ccc(F)cc4)c(=O)c23)C1 (stereo not given) ?
HCMV antiviral: -0.8; Lassa entry inh: -15.7%[46.1 µM]; MARV entry inh: -0.8%[46.1 µM]; Vaccinia Venus: -4.2%; Vaccinia mCherry: -1.0%

What do the screens show for `Cc1ccc(Cn2c(CN3CCC(C(=O)NCCc4ccccc4)CC3)cc3ccccc32)cc1`?
HCMV antiviral: -28.6; Lassa entry inh: inconclusive; Vaccinia Venus: -18.7%; Vaccinia mCherry: -10.8%

Results for COc1cccc(NC(=O)CCc2nc3c(C)nn(-c4ccc(C)cc4)c3n(C)c2=O)c1 ?
HCMV antiviral: 9.4; Lassa entry inh: 9.6%[46.1 µM]; Vaccinia Venus: -16.1%; Vaccinia mCherry: -19.2%

What do the screens show for `CNc1ncncc1-c1ccccc1OC`?
Vaccinia Venus: -13.7%; Vaccinia mCherry: inactive

What do the screens show for `COc1ccc2cc3c(N)nn(C(=O)C4CCC(C(C)(C)C)CC4)c3nc2c1` (stereo not given)?
HCMV antiviral: -79.4*; Lassa entry inh: 7.3%; MARV entry inh: 10.5%; HCV inh: 5.4%[8.37 µM]; Vaccinia Venus: 14.1µM*; Vaccinia mCherry: inconclusive

What do the screens show for `COc1cc(/C=N/NC(=O)c2sc(N)c(C#N)c2C)cc(Br)c1O`?
HCMV antiviral: -67.0*; Lassa entry inh: inconclusive; MARV entry inh: inconclusive; HCV inh: inconclusive; Vaccinia Venus: -11.0%; Vaccinia mCherry: inconclusive

How did Cc1nnc(N/N=C/c2ccccc2O)n1N do in these assays?
HCMV antiviral: -103.7*; Lassa entry inh: inconclusive; MARV entry inh: inconclusive; HCV inh: 21.6%; Vaccinia Venus: inconclusive; Vaccinia mCherry: inconclusive

What do the screens show for `c1csc(Cc2nn3c(-c4n[nH]c5c4CCC5)nnc3s2)c1`?
HCMV antiviral: 39.1; Lassa entry inh: -20.9%; MARV entry inh: -18.3%; HCV inh: inconclusive; Vaccinia Venus: -18.9%; Vaccinia mCherry: inconclusive

Results for CCN(CC(=O)Nc1cc(Cl)ccc1C)c1ncnc2sc(C)c(C)c12 ?
HCMV antiviral: -78.4*; Lassa entry inh: 0.5%; MARV entry inh: inconclusive; HCV inh: 25.1µM*; Vaccinia Venus: -15.8%; Vaccinia mCherry: inactive

Results for CCOc1cc(/C=N/O)cc(Br)c1OCC(=O)NCc1ccccc1 ?
HCMV antiviral: 15.8; Lassa entry inh: -13.0%; MARV entry inh: 12.5%; HCV inh: inconclusive; Vaccinia Venus: -12.2%; Vaccinia mCherry: -7.4%

How did C[C@@H]1CC2=CCCC2[C@]2(O1)C(=O)N(Cc1ccc(F)cc1)c1cccc(Br)c12 (stereo not given in full) do in these assays?
MARV entry inh: 8.0%[14.2 µM]

How did COc1ccccc1NC(=O)Cc1csc(NC(=O)c2ccccc2)n1 do in these assays?
HCMV antiviral: -69.2*; Lassa entry inh: inconclusive; MARV entry inh: -27.8%; HCV inh: 7.08µM*

Results for O=C(CCC(=O)N1CC2CCCN2c2ccccc21)NCc1cccc(Cl)c1 (stereo not given) ?
HCMV antiviral: -2.5; Lassa entry inh: inconclusive; Vaccinia Venus: -9.2%; Vaccinia mCherry: -9.8%

Results for CC(C)NCC(O)c1ccc(O)c(O)c1 (stereo not given) ?
HCMV antiviral: inconclusive; Lassa entry inh: 3.4%; MARV entry inh: inconclusive; HCV inh: 12.8%; Vaccinia Venus: 1.1%; Vaccinia mCherry: -8.8%

How did COc1ccc(CCNC(=O)c2ccc3c(c2)SC2=NS(=O)(=O)CCN23)cc1 do in these assays?
HCMV antiviral: 67.4; Lassa entry inh: 4.7%; MARV entry inh: -16.0%[46.1 µM]; HCV inh: -25.3%; Vaccinia Venus: -11.4%; Vaccinia mCherry: -16.1%

What do the screens show for `Cc1sc2nc(SCC(=O)Nc3cccc(C(=O)O)c3)[nH]c(=O)c2c1C`?
HCMV antiviral: 19.4; Lassa entry inh: 4.1%; MARV entry inh: 13.4%; HCV inh: -13.7%; Vaccinia Venus: 2.7%; Vaccinia mCherry: -8.3%

What do the screens show for `Cc1ccc2nc(NC(=O)c3cccc(-c4cc5ccccc5oc4=O)c3)sc2c1`?
HCMV antiviral: -89.4*; Lassa entry inh: inconclusive; MARV entry inh: inconclusive; HCV inh: 8.91µM*; Vaccinia Venus: -2.8%; Vaccinia mCherry: inactive

Results for COc1cccc(-c2nc(CS(=O)(=O)CC(=O)Nc3ccc(F)cc3F)c(C)o2)c1 ?
HCMV antiviral: 25.6; Lassa entry inh: inconclusive; MARV entry inh: -24.6%[46.1 µM]; HCV inh: 11.2µM*; Vaccinia Venus: -7.4%; Vaccinia mCherry: -15.0%

What do the screens show for `COc1ccc(C(=O)n2nc(N)c3cc4ccc(C)cc4nc32)cc1OC`?
HCMV antiviral: 3.6; Lassa entry inh: -9.5%[46.1 µM]; MARV entry inh: 2.7%[46.1 µM]; Vaccinia Venus: -1.3%; Vaccinia mCherry: 3.0%
